High-throughput results: PubChem, National Center for Advancing Translational Sciences (NCATS)
Only some compounds are listed: those with a hit (about 17% of all), similar ones and a draw of the others.
HepG2 tox: kills HepG2 cells in TGF-b inhibitor counter-screen; HepG2 CAGA-GFP viability, ATP luminescence, 18 h; Potency, µM (doses to about 46.1 µM), for the others: at the highest dose activity change, negative = cytotoxicity, actives largely listed as cytotoxic; 410,000 compounds, 0.76% hits; AID 588856
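CellTiter-Glo luminescence gave cytotoxicity after 18 hours at 37 degrees C. The cells were HepG2 CAGA-GFP in 1% FBS DMEM, stimulated with 500 pg/mL TGF-beta after compound addition. %Activity was normalised to no-cell wells (complete cell-killing) and DMSO (no toxicity), and curves were fitted and classified.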
DT40 TDP1 CPT: growth inhibition of DT40 Tdp1-/-;hTDP1 cells with camptothecin (screen for TDP1 inhibitors) | 420,000 compounds, 12% hits | chicken DT40 Tdp1-/-;hTDP1 cells + 20 nM CPT, ATP luminescence, 48 h | AID 686979 | Potency, µM (series often up to 46.2 µM), for inactives: at the highest dose activity change, negative = growth inhibition, hits mostly inhibitors; also: % is scaled to controls: 0 for no effect and ±100 for the full control effect; nearly all actives have a fitted effect of over 55% in size
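Chicken DT40 Tdp1-/- cells stably complemented with human TDP1 were seeded at 400 cells/well in medium containing 20 nM camptothecin, exposed to pin-transferred compounds, and grown at 37 °C for at least 48 hr. Viability was read as ATP luminescence.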
S2 tox: cell viability loss in ATXN counter-screen; S2 cells (HEK-293 line with an ATXN2-luciferase reporter) viability, CellTiter-Fluor protease fluorescence, 24 h; Potency, µM (titrated, usually from 56.7 µM), hits mostly cytotoxic; AID 651635; 400,000 compounds, 0.49% hits; also: nearly all actives have a fitted effect of over 40% in size
TGFb SMAD3 inh: blocks TGF-b signaling. HepG2 CAGA-GFP TGF-b/SMAD3 reporter, GFP fluorescence, 18 h; TGF-beta stimulated, 500 pg/mL final. Potency, µM (top dose mostly 46.1 µM), for inactives: at the top dose activity, negative = inhibition, most hits filed as inhibitors. 410,000 compounds, 1.2% hits. AID 588855; also: % is scaled to controls: 0 for no effect and ±100 for the full control effect; nearly all actives have a fitted effect of over 65% in size
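Cell-based qHTS in HEPG2 carrying a CAGA-GFP Smad reporter; compounds added before 500 pg/mL final TGF-beta, 18 h incubation at 37 degrees C, GFP fluorescence quantified per cell by imaging cytometry.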
ATXN2 expr inh: ATXN2 expression inhibition; Potency, µM (top dose mostly 57 µM), inactives show top-dose activity change, negative = inhibition, usual class: inhibitors; AID 1745845; 360,000 compounds, 0.72% hits; HEK-293 ATXN2-luciferase reporter, luminescence, 24 h; also: % is scaled to controls: 0 for no effect and ±100 for the full control effect; nearly all actives have a fitted effect of over 55% in size
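ATXN2-luciferase reporter cells (luciferase flanked by upstream and downstream ATXN2 gene portions) were treated 24 h at 37 °C with compounds at up to 57 uM. SteadyGlo luminescence gave expression; GF-AFC fluorescence gave viability.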
TDP1 cell noCPT: qHTS for Inhibitors of human tyrosyl-DNA phosphodiesterase 1 (TDP1): qHTS in cells in absence of CPT; DT40 Tdp1-/- hTDP1 cells, no CPT, ATP luminescence, 48 h; Potency, µM (titrated, usually from 46.2 µM), without a hit: at the highest dose activity change, negative = growth inhibition, most hits filed as inhibitors; 420,000 compounds, 15% hits; AID 686978, 2013; also: % is scaled to controls: 0 for no effect and ±100 for the full control effect; nearly all actives have a fitted effect of over 55% in size
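Chicken DT40 Tdp1-/- cells complemented with human TDP1, screened without camptothecin (DMSO vehicle only), 400 cells/well. Compounds pin-transferred, cells incubated at 37 °C for at least 48 hr. Growth read as ATP-dependent luminescence (CellTiter-Glo, 30 min at RT).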
Starred values were filed as active, the others as inactive; i = inactive; ? = inconclusive; · = no result given; ! = not active in a repeat; [ ] = remark or other dose. Calls follow the shape of the dose curve; as a rule, active = well fitted curve in the direction sought with a large enough effect; inconclusive = small, poorly fitted or top-dose-only effect, or another doubt; inactive = no such curve, though single readings can be large; an effect the other way counts as inactive or inconclusive. Potency is read from the fitted curve at half-maximal effect.

SMILES | HepG2 tox | DT40 TDP1 CPT | S2 tox | TGFb SMAD3 inh | ATXN2 expr inh | TDP1 cell noCPT
CC(CC(=O)Nc1ccc(Cl)c(S(=O)(=O)N2CCOCC2)c1)c1ccccc1 (stereo not given) | 0% | ? | ? | ? | -29% | ?
CCCc1ccc(-c2cc(NC(=O)CSc3nnc(N)s3)n(-c3ccccc3)n2)cc1 | -17% | 23µM* | i | ? | 86% | 21µM*
O=C(Cn1ccc2cc(S(=O)(=O)N3CCCCCC3)ccc21)NCCc1ccccc1Cl | -30% | ? | i | -28% | -4% | ?
CCN(CC)CCCNC(=O)c1ccc(S(=O)(=O)Nc2ccc(C)c(C)c2)cc1 | -16% | ? | i | 6% | 2% | 16µM*
COc1cc(C(=O)NCCc2sc(-c3cccc(F)c3)nc2C)cc(OC)c1OC | -5% | 9.2µM* | i | -19% | -7% | 12µM*
COc1ccc(N2CCN(C(c3ccccc3)c3nnnn3Cc3ccccc3)CC2)cc1 (stereo not given) | 0% | ? | · | 2% | · | 16µM*
C[C@@H]1CN([C@@H](C)CO)S(=O)(=O)c2ccc(Br)cc2O[C@@H]1CN(C)C(=O)c1ccc(F)cc1 | -24% | 21µM* | i | 7% | -6% | ?
COc1ccccc1CN1C(=S)SC(C)(C)C1NO (stereo not given) | -15% | -20% | i | 3% | -3% | -22%
CC1CCC(C(C)C)C(OC(=O)CSc2nnc(N)s2)C1 (stereo not given) | 5% | ? | i | 3% | 2% | -29%
CC1CCN(Cc2c(C(=O)N/N=C/c3cc(Br)ccc3O)nnn2-c2nonc2N)CC1 | -48% | 5.8µM* | ? | ? | ? | 5.8µM*
Cc1cccc(Nc2ncnc3onc(-c4cccc(Cl)c4)c23)c1 | -2% | 21µM* | i | ? | -9% | ?
O=C1C2CCCN2C(=O)N1CCCCN1CCN(CCO)CC1 (stereo not given) | -1% | -6% | ? | -17% | 3% | 12%
CCCC(=O)Nc1ccc(-c2csc(-c3cccnc3)n2)cc1 | -1% | ? | i | -1% | -35% | 16µM*
COC(=O)Nc1ccc2c(c1)N(C(=O)CCCl)c1ccccc1S2 | 16% | -9% | ? | ? | 20% | -30%
Cc1ccc(C2c3c(-c4ccccc4O)n[nH]c3C(=O)N2CCc2ccccc2)cc1 (stereo not given) | -95% | ? | · | 11µM* | · | -106%
O=c1c2ccccc2nc2n1CCN2Cc1ccc(Cl)cc1 | -9% | 18µM* | i | ? | -12% | ?
CCN(CCN(C)C)C(=O)c1ccc2c(c1NCCO)C(=O)c1ccccc1C2=O | 3% | ? | ? | -17% | -32% | 23µM*
O=C(CCNC(=O)c1ccccc1Cl)Nc1ccc2c(c1)OCCO2 | -13% | -20% | i | -4% | · | -28%
CCOC(=O)c1cccc(Nc2ccc3cc(S(=O)(=O)N4CCCCC4)ccc3n2)c1 | -19% | 23µM* | ? | ? | -39% | 21µM*
CCc1ccc(-c2csc(NC(=O)C3=NN(c4ccccc4)C(=O)CC3)n2)cc1 | -14% | ? | i | -29% | · | 26µM*
O=C1NC[C@@H](Cc2cccc3ccccc23)N(CCc2cc(C(F)(F)F)cc(C(F)(F)F)c2)C1=O | -119% | -5% | · | 13µM* | ? | ?
COc1ccc2c(c1OC)C(=O)OC2C1c2c(cc3c(c2OC)OCO3)CCN1C (stereo not given) | 5% | ? | ? | 7% | -10% | 18µM*!
CN(c1ccc(OCCOc2ccccc2Cl)cc1)S(=O)(=O)c1ccccc1 | 0% | ? | i | 4% | -19% | 2.9µM*
CC(C)CC(=O)N1CCN(C(=O)c2cccc(F)c2)CC1 | -6% | -3% | ? | 4% | -1% | 9%
O=C(NNC(=O)c1ccc(O)cc1O)c1ccc(Cl)cc1 | 4% | ? | i | -8% | -1% | ?
SMILES | HepG2 tox | DT40 TDP1 CPT | S2 tox | TGFb SMAD3 inh | ATXN2 expr inh | TDP1 cell noCPT
CCc1nc2ccc(C(=O)NC3CCN(Cc4ccccc4)CC3)cn2c1N(C)Cc1cc2ccccc2s1 | -111% | 26µM* | ? | ? | ? | 21µM*
COc1ccc(-c2nc(CS(=O)CC(=O)NCc3ccc(F)cc3)c(C)o2)cc1OC (stereo not given) | -24% | ? | · | ? | · | ?
O=C(Nc1nc2ccccc2s1)C1c2ccccc2Oc2ccccc21 | -32% | 5.8µM* | i | ? | -13% | 16µM*
Oc1ccc(F)c2cccnc12 | 1% | 13µM* | i | ? | -6% | 15µM*
CCCC(=O)N1CCC1(C)C(=O)NS(=O)(=O)c1ccccc1Cl (stereo not given) | -26% | -13% | i | -11% | 2% | 1%
O=C1[C@H]2[C@@H](c3ccccc3)N[C@]3(CCCN(Cc4ccc(Br)cc4)C3=O)[C@H]2C(=O)N1Cc1ccccc1 | -5% | ? | i | 2% | -29% | 23µM*
CCOc1ccc(C)cc1S(=O)(=O)n1nc(C)cc1C | 8% | 0% | i | 7% | -1% | 0%
Cc1ccc(CN2CCCN(Cc3cc(C)ccc3C)S2(=O)=O)cc1 | -22% | -12% | i | -25% | -10% | 13%
Cc1ccc([N+](=O)[O-])cc1NC(=O)c1ccccc1 | 0% | 1% | i | 10% | -15% | -16%
CCCCC(=O)OC1=C(C(=O)c2ccccc2)N(C)S(=O)(=O)c2ccccc21 | -31% | ? | i | 18µM* | -27% | 23µM*
COC(=O)CSc1nc(N2CCCCC2)c2c(c1C#N)CCCC2 | -57% | ? | i | ? | 2% | 23µM*
Cc1ccc(O)c(NC(=O)c2cc([N+](=O)[O-])ccc2Cl)c1 | -12% | ? | i | 5% | -20% | 21µM*
CCCCn1cc(S(=O)(=O)c2ccccc2)c(=O)c2cc(F)c(N3CCC(C)CC3)cc21 | -9% | ? | · | -17% | · | ?
N#C/C(=C1\C(=O)Nc2c(Cl)cc(Cl)cc21)c1nnc2n1CCCCC2 | 10% | ? | i | -29% | -6% | -13%
CC1=C(c2ccc(C)c(C)c2)S(=O)(=O)N=C1N1CCC(C(=O)NCCc2ccc(Cl)cc2)CC1 | -41% | 13µM* | · | -39% | · | 7.3µM*
